Reference: publication PMC9911399, “Two distinct binding modes provide the RNA-binding protein RbFox with extraordinary sequence specificity”
Changes are numbered by the printed parent chain; changes in the protein carry UniProt numbers. The full ranking holds about 16,000 sequences; the median of “ka relative to ugcaugu” is about 0.096, and the highest 2% start at about 0.35. Shown is part of a subset that was picked to be rich in the highest values.

T1: RBFOX1 RRM RbFoxmut (Fox-RRM*) (Homo sapiens, UniProt Q9NWB1 109-208, R118D;E147R;N151S;E152T)
T1 sequence: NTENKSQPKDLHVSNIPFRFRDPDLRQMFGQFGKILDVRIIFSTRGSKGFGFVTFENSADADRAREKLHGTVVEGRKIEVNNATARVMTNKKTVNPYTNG

B1: GGAAACG (DNA:RNA)
RNA: GGGAGACCGGAAUUCAGAUUGUCCGGAAACGUUAAAUCCCGUCGUAGCCACCA
DNA 1: CAATCTGAATTCCGGTCTCCC
DNA 2: TGGTGGCTACGACGGGATT
B2: ACGCCAA (DNA:RNA)
RNA: GGGAGACCGGAAUUCAGAUUGUCCACGCCAAUUAAAUCCCGUCGUAGCCACCA
DNA 1: CAATCTGAATTCCGGTCTCCC
DNA 2: TGGTGGCTACGACGGGATT
B3: GAACCAG (DNA:RNA)
RNA: B2 RNA with A25G, C26A, G27A, A31G
DNA 1: CAATCTGAATTCCGGTCTCCC
DNA 2: TGGTGGCTACGACGGGATT
B4: CCCGGCG (DNA:RNA)
RNA: B1 RNA with G25C, G26C, A27C, A28G, A29G
DNA 1: CAATCTGAATTCCGGTCTCCC
DNA 2: TGGTGGCTACGACGGGATT
B5: CGAUCGA (DNA:RNA)
RNA: B2 RNA with A25C, C26G, G27A, C28U, A30G
DNA 1: CAATCTGAATTCCGGTCTCCC
DNA 2: TGGTGGCTACGACGGGATT
B6: GGCGUCG (DNA:RNA)
RNA: B1 RNA with A27C, A28G, A29U
DNA 1: CAATCTGAATTCCGGTCTCCC
DNA 2: TGGTGGCTACGACGGGATT
B7: GAUCGAA (DNA:RNA)
RNA: B2 RNA with A25G, C26A, G27U, C29G
DNA 1: CAATCTGAATTCCGGTCTCCC
DNA 2: TGGTGGCTACGACGGGATT
B8: GGCGUUG (DNA:RNA)
RNA: B1 RNA with A27C, A28G, A29U, C30U
DNA 1: CAATCTGAATTCCGGTCTCCC
DNA 2: TGGTGGCTACGACGGGATT
B9: GGAAUCA (DNA:RNA)
RNA: B1 RNA with A29U, G31A
DNA 1: CAATCTGAATTCCGGTCTCCC
DNA 2: TGGTGGCTACGACGGGATT
B10: GAUUCAG (DNA:RNA)
RNA: B2 RNA with A25G, C26A, G27U, C28U, A31G
DNA 1: CAATCTGAATTCCGGTCTCCC
DNA 2: TGGTGGCTACGACGGGATT
B11: GAAUCAG (DNA:RNA)
RNA: B1 RNA with G26A, A28U, A29C, C30A
DNA 1: CAATCTGAATTCCGGTCTCCC
DNA 2: TGGTGGCTACGACGGGATT
B12: GAAUCGA (DNA:RNA)
RNA: B2 RNA with A25G, C26A, G27A, C28U, A30G
DNA 1: CAATCTGAATTCCGGTCTCCC
DNA 2: TGGTGGCTACGACGGGATT
B13: GUUAUCA (DNA:RNA)
RNA: B1 RNA with G26U, A27U, A29U, G31A
DNA 1: CAATCTGAATTCCGGTCTCCC
DNA 2: TGGTGGCTACGACGGGATT
B14: GUCAUCA (DNA:RNA)
RNA: B1 RNA with G26U, A27C, A29U, G31A
DNA 1: CAATCTGAATTCCGGTCTCCC
DNA 2: TGGTGGCTACGACGGGATT
B15: AGGUGCA (DNA:RNA)
RNA: B2 RNA with C26G, C28U, C29G, A30C
DNA 1: CAATCTGAATTCCGGTCTCCC
DNA 2: TGGTGGCTACGACGGGATT
B16: GUAUUCU (DNA:RNA)
RNA: B1 RNA with G26U, A28U, A29U, G31U
DNA 1: CAATCTGAATTCCGGTCTCCC
DNA 2: TGGTGGCTACGACGGGATT
B17: UCCUAGU (DNA:RNA)
RNA: B2 RNA with A25U, G27C, C28U, C29A, A30G, A31U
DNA 1: CAATCTGAATTCCGGTCTCCC
DNA 2: TGGTGGCTACGACGGGATT
B18: UUCUCAG (DNA:RNA)
RNA: B2 RNA with A25U, C26U, G27C, C28U, A31G
DNA 1: CAATCTGAATTCCGGTCTCCC
DNA 2: TGGTGGCTACGACGGGATT
B19: CGGCGAA (DNA:RNA)
RNA: B2 RNA with A25C, C26G, C29G
DNA 1: CAATCTGAATTCCGGTCTCCC
DNA 2: TGGTGGCTACGACGGGATT
B20: GUUUAAG (DNA:RNA)
RNA: B1 RNA with G26U, A27U, A28U, C30A
DNA 1: CAATCTGAATTCCGGTCTCCC
DNA 2: TGGTGGCTACGACGGGATT
B21: UCCCAUG (DNA:RNA)
RNA: B2 RNA with A25U, G27C, C29A, A30U, A31G
DNA 1: CAATCTGAATTCCGGTCTCCC
DNA 2: TGGTGGCTACGACGGGATT
B22: GUCGUCG (DNA:RNA)
RNA: B1 RNA with G26U, A27C, A28G, A29U
DNA 1: CAATCTGAATTCCGGTCTCCC
DNA 2: TGGTGGCTACGACGGGATT
B23: GAUGUCG (DNA:RNA)
RNA: B1 RNA with G26A, A27U, A28G, A29U
DNA 1: CAATCTGAATTCCGGTCTCCC
DNA 2: TGGTGGCTACGACGGGATT
B24: CGUCCCG (DNA:RNA)
RNA: B1 RNA with G25C, A27U, A28C, A29C
DNA 1: CAATCTGAATTCCGGTCTCCC
DNA 2: TGGTGGCTACGACGGGATT
B25: GGAAUCG (DNA:RNA)
RNA: B1 RNA with A29U
DNA 1: CAATCTGAATTCCGGTCTCCC
DNA 2: TGGTGGCTACGACGGGATT
B26: GUCGAUG (DNA:RNA)
RNA: B1 RNA with G26U, A27C, A28G, C30U
DNA 1: CAATCTGAATTCCGGTCTCCC
DNA 2: TGGTGGCTACGACGGGATT
B27: GGCGAUG (DNA:RNA)
RNA: B1 RNA with A27C, A28G, C30U
DNA 1: CAATCTGAATTCCGGTCTCCC
DNA 2: TGGTGGCTACGACGGGATT
B28: CGCGUAA (DNA:RNA)
RNA: B2 RNA with A25C, C26G, G27C, C28G, C29U
DNA 1: CAATCTGAATTCCGGTCTCCC
DNA 2: TGGTGGCTACGACGGGATT
B29: AACGAAC (DNA:RNA)
RNA: B2 RNA with C26A, G27C, C28G, C29A, A31C
DNA 1: CAATCTGAATTCCGGTCTCCC
DNA 2: TGGTGGCTACGACGGGATT
B30: UAAUUGU (DNA:RNA)
RNA: B1 RNA with G25U, G26A, A28U, A29U, C30G, G31U
DNA 1: CAATCTGAATTCCGGTCTCCC
DNA 2: TGGTGGCTACGACGGGATT
B31: GGCUGUC (DNA:RNA)
RNA: B1 RNA with A27C, A28U, A29G, C30U, G31C
DNA 1: CAATCTGAATTCCGGTCTCCC
DNA 2: TGGTGGCTACGACGGGATT

molecular target: T1, RBFOX1 RRM RbFoxmut (Fox-RRM*); experiment: EMSA; HiTS-Eq, 1 nM pool, 10 min; buffer printed only for the single-RNA assays: 10 mM Tris pH 7.5, 150 mM NaCl, 3.4 mM EDTA, 0.001% NP-40, 30 C; conditions: tags: His6 N-terminal (pET28a); label: 5' 32P
In short: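 A pool of RNA with 7 randomized nucleotides, 5′-radiolabelled and with DNA-annealed flanks, was equilibrated at 1 nM for 10 min in 50 µL with purified RbFox RRM, wild type or mutant, across increasing protein concentrations. Free RNA was separated by 8% native PAGE, excised, reverse-transcribed, barcoded by PCR and sequenced. Relative association constants were obtained from read-count changes of each RNA species versus the control reaction and normalised to the cognate motif.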

Row | Binder | binding signal
1 | B1 | 0.0703 KA relative to UGCAUGU
2 | B2 | 0.0795 KA relative to UGCAUGU
3 | B3 | 0.105 KA relative to UGCAUGU
4 | B4 | 0.098 KA relative to UGCAUGU
5 | B5 | 0.0748 KA relative to UGCAUGU
6 | B6 | 0.203 KA relative to UGCAUGU
7 | B7 | 0.113 KA relative to UGCAUGU
8 | B8 | 0.367 KA relative to UGCAUGU
9 | B9 | 0.426 KA relative to UGCAUGU
10 | B10 | 0.155 KA relative to UGCAUGU
11 | B11 | 0.389 KA relative to UGCAUGU
12 | B12 | 0.561 KA relative to UGCAUGU
13 | B13 | 0.18 KA relative to UGCAUGU
14 | B14 | 0.129 KA relative to UGCAUGU
15 | B15 | 0.21 KA relative to UGCAUGU
16 | B16 | 0.0952 KA relative to UGCAUGU

Row | Binder | binding signal
17 | B17 | 0.117 KA relative to UGCAUGU
18 | B18 | 0.0887 KA relative to UGCAUGU
19 | B19 | 0.0938 KA relative to UGCAUGU
20 | B20 | 0.131 KA relative to UGCAUGU
21 | B21 | 0.0994 KA relative to UGCAUGU
22 | B22 | 0.15 KA relative to UGCAUGU
23 | B23 | 0.145 KA relative to UGCAUGU
24 | B24 | 0.0717 KA relative to UGCAUGU
25 | B25 | 0.387 KA relative to UGCAUGU
26 | B26 | 0.141 KA relative to UGCAUGU
27 | B27 | 0.404 KA relative to UGCAUGU
28 | B28 | 0.114 KA relative to UGCAUGU
29 | B29 | 0.0568 KA relative to UGCAUGU
30 | B30 | 0.0755 KA relative to UGCAUGU
31 | B31 | 0.211 KA relative to UGCAUGU
